# According to PubChem BioAssay AID1345085 (National Center for Advancing Translational Sciences (NCATS), 2018):
# Inconclusive results are not listed. Values without a mark were called inactive. Active and inactive are the calls of the source. The call rests on the fitted dose curve; in most records, active means well fitted cell-killing curve with a large enough effect; inconclusive means small, poorly fitted or top-dose-only effect, or effect the other way; inactive means no such curve, though single readings can be large or run the other way.
# System: HeLa
# Assay: Confirmatory qHTS for gynecologic anti-cancer compounds from libraries of approved drugs and bioactive compounds; further: nearly all actives have a fitted effect of over 55% in size
# Conditions: gynecologic cancer cell panel viability, ATPlite luminescence, 48 h; series mostly up to 57.6 µM; activity change, negative = viability loss: at the top concentration
# Method in brief: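 ATP-based luminescent viability (ATPlite) after 48 h drug treatment at 37 °C, 5% CO2, across 57.5 uM–0.977 nM in 1:3 steps. Cells seeded at 1,000 per well 16 h beforehand; IC50 values computed, HEK 293T as selectivity control.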
# On the % scale 0 is the no-effect control and ±100 the full control effect; potency means the concentration at half of the fitted maximal effect.
SMILES,Potency,"activity change, negative = viability loss [%]"
C[C@@H](Oc1cc(-c2cnn(C3CCNCC3)c2)cnc1N)c1c(Cl)ccc(F)c1Cl,4.32 µM (active),
CC(C)CC(=O)Nc1n[nH]c2c1CN(C(=O)C1CCN(C)CC1)C2(C)C,3.43 µM (active),
O=C(c1ccc(F)c(F)c1Nc1ccc(I)cc1F)N1CC(O)([C@@H]2CCCCN2)C1,21.7 µM (active),
COc1cc(C(=O)N2CCC(N3CCN(C)CC3)CC2)ccc1Nc1ncc2c(n1)N(C)c1ccccc1C(=O)N2C,17.2 µM (active),
CC[C@]1(O)C[C@@H]2CN(CCc3c([nH]c4ccccc34)[C@@](C(=O)OC)(c3cc4c(cc3OC)N(C)[C@H]3[C@@](O)(C(=O)OC)[C@H](OC(C)=O)[C@]5(CC)C=CCN6CC[C@]43[C@@H]65)C2)C1,0.122 µM (active),
Nc1nccc(Oc2ccc(NC(=O)c3c[nH]cc(-c4ccc(F)cc4)c3=O)cc2F)c1Cl,6.85 µM (active),
CCCCc1oc2ccc(NS(C)(=O)=O)cc2c1C(=O)c1ccc(OCCCN(CCCC)CCCC)cc1,24.3 µM (active),
COc1cc2c(Nc3ccc(NC(=O)c4ccccc4)cc3)ncnc2cc1OCCCN1CCOCC1,21.7 µM (active),
CN(C)CCC(CSc1ccccc1)Nc1ccc(S(=O)(=O)NC(=O)c2ccc(N3CCN(Cc4ccccc4-c4ccc(Cl)cc4)CC3)cc2)cc1[N+](=O)[O-] (configuration not stated),19.3 µM (active),
Nc1nc(Cl)nc2c1ncn2C1OC(CO)C(O)C1F (configuration not stated),,-14.4
O=C(Nc1cn[nH]c1-c1nc2ccc(CN3CCOCC3)cc2[nH]1)NC1CC1,0.0432 µM (active),
CS(=O)(=O)c1ccc(C(=O)Nc2ccc(Cl)c(-c3ccccn3)c2)c(Cl)c1,,17.4
CCCCc1nc2cc(/C=C/C(=O)NO)ccc2n1CCN(CC)CC,1.72 µM (active),
CCC1=CC2CN(C1)Cc1c([nH]c3ccccc13)[C@@](C(=O)OC)(c1cc3c(cc1OC)N(C)[C@H]1[C@@](O)(C(=O)OC)[C@H](OC(C)=O)[C@]4(CC)C=CCN5CC[C@]31[C@@H]54)C2 (some centres not stated),0.0943 µM (active),
OC[C@H]1O[C@@H](n2cnc3c(=S)nc[nH]c32)[C@H](O)[C@@H]1O,4.32 µM (active),
Cc1nc(N)ncc1-c1nc(N2CCOCC2)c2sc(C(C)(C)O)cc2n1,1.72 µM (active),
CCCC(Nc1nc(-c2ccc(NC(=O)NCC)c(OC)c2)ncc1C)c1cccnc1 (configuration not stated),0.153 µM (active),
CNc1nccc(-c2cccnc2Oc2cc(C(=O)Nc3cccc(C(F)(F)F)c3)ccc2C)n1,15.3 µM (active),
CCc1cccc(CC)c1NC(=O)N1Cc2[nH]nc(NC(=O)c3ccc(N4CCN(C)CC4)cc3)c2C1,1.53 µM (active),

SMILES,Potency,"activity change, negative = viability loss [%]"
O=C(/C=C/c1cccc(S(=O)(=O)Nc2ccccc2)c1)NO,5.3 µM (active),
COc1cc(Nc2c(C#N)cnc3cc(OCCCN4CCN(C)CC4)c(OC)cc23)c(Cl)cc1Cl,27.3 µM (active),
COc1cc(Nc2ncc3c(n2)-c2ccc(Cl)cc2C(c2c(F)cccc2OC)=NC3)ccc1C(=O)O,0.685 µM (active),
Cc1cc(C(C)Nc2ccccc2C(=O)O)c2nc(N3CCOCC3)cc(=O)n2c1 (configuration not stated),17.2 µM (active),
Cc1ccc(C(N)=O)cc1Nc1nccc(-c2cn(C(C)C)c3cnccc23)n1,7.69 µM (active),
COCCOc1nc(-c2ccc(Cl)c(Cl)c2)n(-c2ccc(NC(=O)CCl)cc2)n1,24.3 µM (active),
CCC1C(=O)N(C)c2cnc(Nc3ccc(C(=O)NC4CCN(C)CC4)cc3OC)nc2N1C1CCCC1 (configuration not stated),0.0049 µM (active),
Cc1nc(NC(=O)N2CCCC2C(N)=O)sc1-c1ccnc(C(C)(C)C(F)(F)F)c1 (configuration not stated),19.3 µM (active),
CCN(CC)CCOc1ccc(/C(=C(\Cl)c2ccccc2)c2ccccc2)cc1,79.4 µM (active),
Cc1ccc(C(=O)N(CCCN)C(c2nc3cc(Cl)ccc3c(=O)n2Cc2ccccc2)C(C)C)cc1 (configuration not stated),0.0172 µM (active),
O=C(CCCCCCNC(=O)c1cnc(N(c2ccccc2)c2ccccc2)nc1)NO,7.69 µM (active),
COc1cc(N2CCC(N)CC2)ccc1Nc1ncc(Cl)c(-c2c[nH]c3ccccc23)n1,0.544 µM (active),
Cc1[nH]c2ccccc2c1CCNCc1ccc(/C=C/C(=O)NO)cc1,0.432 µM (active),
Oc1cn2c(n1)Nc1ccc(Cl)c(Cl)c1C2,0.0106 µM (active),
CC[C@H](CC#N)OC(=O)N[C@@H](C)c1cccc(NC(=O)Nc2ccc(-c3cnco3)c(OC)c2)c1,8.63 µM (active),
CN1CCN(CCOc2cc(OC3CCOCC3)c3c(Nc4c(Cl)ccc5c4OCO5)ncnc3c2)CC1,,1.73
Nc1ccccc1NC(=O)c1ccc(CNC(=O)OCc2cccnc2)cc1,4.32 µM (active),
O=C1c2c(O)ccc(O)c2C(=O)c2c(NCCNCCO)ccc(NCCNCCO)c21,2.43 µM (active),
